Data on six compounds can be found in PubChem BioAssay (Tox21).

Where “and” joins values, the source holds several entries; their conditions need not be identical. Equal entries are not always repeated. Values without a mark were called inactive. Results filed as inconclusive are left out. Calls of active or inactive are those of the source. Unless noted, the call rests on the fitted dose curve.

Assay [1] in a line: Nuclear factor erythroid 2-related factor 2/antioxidant responsive element (Nrf2/ARE) small molecule agonists: qHTS cell viability counter screen in human keratinocytes (AID 1919968; active means well fitted curve in the direction sought with a large enough effect in the repeat runs; an effect the other way counts as inactive or inconclusive; further: nearly all actives have a fitted effect of over 55% in size). A digest of the protocol: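 Viability counter-screen: KeratinoSens reporter cells, DMSO-delivered compounds, 23 h at 37 C, CellTiter-Fluor fluorescence.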
On the technique in general: Quantitative high-throughput screening tests each substance at several concentrations.

A short description of assay [2]: Nuclear factor erythroid 2-related factor 2/antioxidant responsive element (Nrf2/ARE) small molecule agonists: luciferase reporter gene qHTS assay in human keratinocytes (AID 1919969). Further: nearly all actives have a fitted effect of over 35% in size. Further: potency means the concentration at half of the fitted maximal effect.
Assay [3] addresses Gonadotropin-releasing hormone receptor (Homo sapiens) (UniProt P30968). As to the kind of experiment: Human gonadotropin-releasing hormone receptor (GnRHR) small molecule agonists, calcium flux assay in GnRHR-HEK293 cells (AID 1920063). Further: nearly all actives have a fitted effect of over 35% in size. The essentials: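 Tox21-format agonist screen using human GnRHR-expressing HEK293 cells and a fluorescent calcium dye; kinetic 3-min fluorescence reading after compound addition, 15-point concentration series run in triplicate.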

Assay [4] addresses KiSS-1 receptor (Homo sapiens) (UniProt Q969F8). As to the kind of experiment: Human kisspeptin (KISS1R) small molecule agonists, calcium flux assay in KISS1R-HEK293 cells (AID 1920064; active means well fitted curve in the direction sought with a large enough effect in the repeat runs; an effect the other way counts as inactive or inconclusive). The essentials: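 Intracellular calcium mobilization in KISS1R-HEK293 cells was recorded by fluorescence (Ex/Em 480/540) for 3 min following compound addition to cells pre-loaded 1 h with calcium dye.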
Background: Calcium flux is commonly read through the fluorescence of an indicator in the cells.

Assay [5] can be described thus: G protein-coupled receptor (GPCR) small molecule agonists, calcium flux assay: HEK293 wild type cell line counter screen (AID 1920065). A digest of the protocol: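 In this agonist-mode screen, ATP is the positive control and DMSO the vehicle. Cells grow 18 h before a 1 h dye incubation at 37 C; signal is taken at Ex/Em 480/540 over 3 min.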
A short description of assay [6]: p53 small molecule agonists, cell-based qHTS assay with human liver microsomes (AID 1963577). A digest of the protocol:
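p53RE-bla cells, 4,000/well, compound added after 5 h, with human liver microsomes 0.5 mg/mL and NADPH 0.5 mg/mL final; 16 h at 37 C, then LiveBLAzer 2 h RT, fluorescence.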

A short description of assay [7]: p53 small molecule agonists, cell-based qHTS assay with rat liver microsomes (AID 1963578). A digest of the protocol: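 p53RE-bla cells, 4,000/well, pre-incubated 5 h, then given compounds plus rat liver microsomes (0.5 mg/mL final) and NADPH (0.5 mg/mL final). Incubation 16 h at 37 C; beta-lactamase reporter read by LiveBLAzer fluorescence after 2 h at room temperature.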

A short description of assay [8]: p53 small molecule agonists, cell-based qHTS assay with rat liver microsomes: qHTS cell viability counter screen (AID 1963580). Further: nearly all actives have a fitted effect of over 45% in size. A digest of the protocol: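 In HCT-116 cells carrying a p53 response element-bla reporter, compounds were metabolically activated in situ by rat liver microsomes with NADPH over 16 h. Cell ATP content then served as the cytotoxicity measure.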

Assay [9] in a line: p53 small molecule agonists, cell-based qHTS assay: qHTS cell viability counter screen (AID 1963581). Further: nearly all actives have a fitted effect of over 45% in size. The essentials:
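Compounds are pinned onto HCT-116 p53RE-bla cells and left 16 h at 37 C. Following the reporter FRET read, ATP is quantified by CellTiter-Glo luminescence after 30 min at room temperature.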

Assay [10] in a line: p53 small molecule agonists, cell-based qHTS assay (AID 1963582; active means well fitted activation curve with a large enough effect in the signal ratio in the repeat runs, not every such curve was filed as active; the % refers to the signal ratio; further: potency means the concentration at half of the fitted maximal effect). The essentials: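 Agonist activity was scored from beta-lactamase FRET fluorescence in p53RE-bla cells treated 16 h at 37 C with compounds in DMSO, substrate incubation being 2 h at room temperature.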
Assay [11] concerns the target 5-hydroxytryptamine receptor 2A (Homo sapiens) (UniProt P28223). As to the kind of experiment: 5-hydroxytryptamine receptor 2A (HTR2A) small molecule antagonists, cell-based qHTS assay (AID 1963586). Further: nearly all actives have a fitted effect of over 45% in size. A digest of the protocol:
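Antagonist-mode intracellular calcium assay: DOI (4 nM) added after 5 min compound pre-incubation at room temperature to dye-loaded HTR2A-CHO cells. Fluorescence followed for 3 min, sampled every second.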

The target is the same in assay [12]. As to the kind of experiment: 5-hydroxytryptamine receptor 2A (HTR2A) small molecule agonists, cell-based qHTS assay (AID 1963587). Further: nearly all actives have a fitted effect of over 30% in size. The essentials:
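HTR2A-CHO cells, plated 18 h at 37 C/5% CO2, dye-loaded 1 h at 37 C; compounds in DMSO added by pin tool (agonist mode). Intracellular calcium flux read as kinetic fluorescence on FDSS over 2 min at 1 s intervals.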

The target in assay [13] is Muscarinic acetylcholine receptor M1 (Homo sapiens) (UniProt P11229). As to the kind of experiment: Cholinergic receptor muscarinic 1 (CHRM1) small molecule antagonists, cell-based qHTS assay (AID 1963588). Further: nearly all actives have a fitted effect of over 40% in size. A digest of the protocol:
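CHRM1-CHO calcium-flux assay, antagonist mode. Cells were seeded 18 h, dye-loaded 1 h at 37 C and given compound for 5 min at RT, then acetylcholine was added at 50nM. FDSS fluorescence was read 3 min; 15 concentrations, three runs.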

The target is the same in assay [14]. Nature of the assay: Cholinergic receptor muscarinic 1 (CHRM1) small molecule agonists, cell-based qHTS assay (AID 1963589). Further: nearly all actives have a fitted effect of over 35% in size. The essentials:
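Stable CHRM1-CHO cells (human receptor) were incubated 18 h, dye-loaded for 1 h at 37 C and exposed to test compounds for agonist activity, with calcium-dependent fluorescence followed kinetically.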

Assay [15] is described as follows: cAMP Responsive Elements (CRE) small molecule agonists, cell-based qHTS assay (AID 1963590). A digest of the protocol: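 FRET-based beta-lactamase readout (LiveBLAzer B/G, 2 h RT) quantified CRE activation in HEK 293T CRE-bla cells after 3 h treatment with DMSO-dissolved compounds.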
Assay [16] in a line: cAMP Responsive Elements (CRE) small molecule antagonists, cell-based qHTS assay (AID 1963591; active means well fitted inhibition curve with a large enough effect in the signal ratio in the repeat runs, not every such curve was filed as active; the % refers to the signal ratio). A digest of the protocol:
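qHTS in CRE-bla HEK 293T cells: compound in DMSO, then 0.25 uM NKH477 (final), 3 h at 37 °C/5% CO2; beta-lactamase FRET read-out after 2 h substrate incubation.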

In assay [17] the target is Beta-2 adrenergic receptor (Homo sapiens) (UniProt P07550). As to the kind of experiment: Adrenergic beta2 receptor (ADRB2) small molecule antagonists, cell-based qHTS assay (AID 1963592). Further: series mostly up to about 92 µM; nearly all actives have a fitted effect of over 50% in size. A digest of the protocol: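 Cells (CHO, stable ADRB2 overexpression) incubated 18-20hr at 37C; compounds added from DMSO; agonist mix (1nM isoproterenol, 100uM IBMX, 25uM Ro-20-1724) added; 0.5hr RT; d2-cAMP and anti-cAMP-cryptate added; 1hr RT; 665/615 nm read.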

Assay [18] deals with D(2) dopamine receptor (Homo sapiens) (UniProt P14416). Nature of the assay: Dopamine D2 receptor (DRD2) small molecule antagonists, cell-based qHTS assay (AID 1963595; active means well fitted inhibition curve with a large enough effect in the signal ratio in the repeat runs, with a control signal flat; the % refers to the signal ratio). A digest of the protocol: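 Human DRD2 antagonist qHTS measuring cAMP by HTRF. The cells are exposed to compound for 10 min, then to NKH477 (200 nM) and quinpirole (12 nM) for 30 min at RT, with Ro20-1724 (0.1 mM) present throughout.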

Assay [19] has the same target. Nature of the assay: Dopamine D2 receptor (DRD2) small molecule agonists, cell-based qHTS assay (AID 1963594). Further: nearly all actives have a fitted effect of over 35% in size. The essentials: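 HEK293 cells stably expressing DRD2 were cultured 24 h at 37 C, then given Ro20-1724 (0.1 mM final) and compounds for 10 min at room temperature. NKH477 (200nM) was then added for 30 min. cAMP was read by HTRF.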
Assay [20] can be described thus: p53 small molecule agonists, cell-based qHTS assay with human liver microsomes: qHTS cell viability counter screen (AID 1963579). Further: nearly all actives have a fitted effect of over 45% in size. A digest of the protocol: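 p53RE-bla cells, 4,000/well, dosed 5 hours after plating, with human liver microsomes (0.5 mg/mL final) plus NADPH (0.5 mg/mL final), 16 hours at 37 C. Viability read as CellTiter-Glo luminescence after 30 min at room temperature.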

Gonadotropin-releasing hormone receptor (Homo sapiens), sequence (P30968 whole entry, looked up): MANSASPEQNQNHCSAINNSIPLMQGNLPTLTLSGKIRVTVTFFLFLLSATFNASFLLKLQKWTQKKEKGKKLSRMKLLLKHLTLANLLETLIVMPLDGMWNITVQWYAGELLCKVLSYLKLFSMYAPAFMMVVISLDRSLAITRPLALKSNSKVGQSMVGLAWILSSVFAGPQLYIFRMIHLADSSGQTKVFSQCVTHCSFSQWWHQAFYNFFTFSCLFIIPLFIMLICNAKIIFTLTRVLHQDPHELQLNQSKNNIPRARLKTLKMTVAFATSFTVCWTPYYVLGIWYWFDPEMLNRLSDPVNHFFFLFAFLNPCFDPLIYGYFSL
5-hydroxytryptamine receptor 2A (Homo sapiens), sequence (P28223 whole entry, looked up): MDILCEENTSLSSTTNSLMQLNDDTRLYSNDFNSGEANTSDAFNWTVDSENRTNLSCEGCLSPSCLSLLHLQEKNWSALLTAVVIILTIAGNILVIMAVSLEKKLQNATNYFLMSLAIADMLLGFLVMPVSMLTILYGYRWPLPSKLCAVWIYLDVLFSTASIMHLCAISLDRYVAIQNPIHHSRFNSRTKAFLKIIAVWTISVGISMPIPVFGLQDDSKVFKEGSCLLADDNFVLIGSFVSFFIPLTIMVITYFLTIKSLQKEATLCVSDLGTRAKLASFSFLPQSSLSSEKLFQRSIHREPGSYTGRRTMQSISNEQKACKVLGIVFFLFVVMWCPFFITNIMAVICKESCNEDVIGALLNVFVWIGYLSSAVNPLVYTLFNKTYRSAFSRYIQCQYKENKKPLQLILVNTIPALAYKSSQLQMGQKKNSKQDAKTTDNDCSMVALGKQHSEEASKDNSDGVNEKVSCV
D(2) dopamine receptor (Homo sapiens), sequence (P14416 whole entry, looked up): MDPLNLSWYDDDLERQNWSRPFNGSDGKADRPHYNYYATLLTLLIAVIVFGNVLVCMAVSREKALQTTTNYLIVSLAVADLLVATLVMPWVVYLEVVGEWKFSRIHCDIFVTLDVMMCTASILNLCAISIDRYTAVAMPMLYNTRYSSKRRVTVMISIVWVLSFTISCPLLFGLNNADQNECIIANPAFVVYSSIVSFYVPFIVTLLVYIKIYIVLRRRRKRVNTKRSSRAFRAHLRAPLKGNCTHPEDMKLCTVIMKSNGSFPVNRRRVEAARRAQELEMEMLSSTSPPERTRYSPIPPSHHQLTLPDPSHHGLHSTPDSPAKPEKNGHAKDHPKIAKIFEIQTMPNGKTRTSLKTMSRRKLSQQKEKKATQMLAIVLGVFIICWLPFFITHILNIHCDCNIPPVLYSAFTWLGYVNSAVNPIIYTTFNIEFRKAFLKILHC
Muscarinic acetylcholine receptor M1 (Homo sapiens), sequence (P11229 whole entry, looked up): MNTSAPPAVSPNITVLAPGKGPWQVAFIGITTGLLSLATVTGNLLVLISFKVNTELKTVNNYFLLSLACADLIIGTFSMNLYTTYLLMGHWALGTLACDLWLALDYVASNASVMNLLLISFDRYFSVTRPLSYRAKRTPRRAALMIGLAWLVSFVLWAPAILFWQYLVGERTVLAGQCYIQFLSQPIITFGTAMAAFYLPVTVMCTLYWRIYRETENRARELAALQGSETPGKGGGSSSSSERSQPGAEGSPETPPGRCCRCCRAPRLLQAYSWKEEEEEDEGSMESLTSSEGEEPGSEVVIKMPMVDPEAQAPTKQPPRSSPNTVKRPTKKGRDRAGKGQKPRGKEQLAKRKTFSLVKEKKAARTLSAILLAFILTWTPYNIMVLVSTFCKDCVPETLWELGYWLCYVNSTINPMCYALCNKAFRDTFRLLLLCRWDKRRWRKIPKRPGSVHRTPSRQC
KiSS-1 receptor (Homo sapiens), sequence (Q969F8 whole entry, looked up): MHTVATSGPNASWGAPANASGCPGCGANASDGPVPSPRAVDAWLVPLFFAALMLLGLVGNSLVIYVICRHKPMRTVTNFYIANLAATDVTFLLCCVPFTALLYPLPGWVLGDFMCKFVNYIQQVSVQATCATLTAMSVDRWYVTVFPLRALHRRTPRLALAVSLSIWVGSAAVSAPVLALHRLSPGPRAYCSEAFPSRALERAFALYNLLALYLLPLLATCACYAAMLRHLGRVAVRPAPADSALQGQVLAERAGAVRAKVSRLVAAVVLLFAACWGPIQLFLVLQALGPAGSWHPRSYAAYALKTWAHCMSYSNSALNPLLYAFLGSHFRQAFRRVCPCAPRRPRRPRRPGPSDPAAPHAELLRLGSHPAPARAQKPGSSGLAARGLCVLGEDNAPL
Beta-2 adrenergic receptor (Homo sapiens), sequence (P07550 whole entry, looked up): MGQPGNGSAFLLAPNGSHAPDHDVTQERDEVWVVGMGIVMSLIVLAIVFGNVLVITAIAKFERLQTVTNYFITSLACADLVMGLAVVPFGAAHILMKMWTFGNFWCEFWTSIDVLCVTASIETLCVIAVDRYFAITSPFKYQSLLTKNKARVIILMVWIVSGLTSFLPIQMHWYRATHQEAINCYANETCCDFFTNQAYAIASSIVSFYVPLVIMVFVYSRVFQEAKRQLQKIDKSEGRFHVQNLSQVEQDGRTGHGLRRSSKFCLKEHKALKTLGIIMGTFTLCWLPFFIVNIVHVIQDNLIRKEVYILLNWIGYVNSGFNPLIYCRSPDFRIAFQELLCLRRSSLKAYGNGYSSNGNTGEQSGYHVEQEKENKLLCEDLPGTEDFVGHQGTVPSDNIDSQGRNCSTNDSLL

In the case of `CC(C)COC(=O)c1ccc(N)cc1`, the Potency result in assay [1], in [2], in assay [3], in [4], in assay [5] and in assay [6] was “inactive” throughout. The Potency result in [7], in assay [8], in assay [9], in [10], in [11] and in [12] was “inactive” in each case. The Potency result in assay [13], in assay [14], in assay [15], in [16], in assay [17] and in [18] was “inactive” throughout.

For the compound `NC(=O)NS(=O)(=O)c1ccc(Cl)cc1`, the Potency entry in assay [1], in assay [2], in assay [3], in [4], in [5] and in assay [6] was “inactive” throughout. Besides, the Potency entry in [7], in assay [8], in assay [9], in [10], in assay [12] and in assay [13] was “inactive” in each case. Also, the Potency entry in assay [15], in assay [16], in assay [17], in assay [19] and in [18] was “inactive” in each case.

Take `COC(=O)Nc1nc2ccc(Sc3ccccc3)cc2[nH]1`: the Potency result in [1], in [3], in [4], in [5], in assay [6] and in assay [7] was “inactive” each time. The Potency result in assay [20], in assay [16], in [17], in [19] and in assay [18] was “inactive” throughout. The Potency in assay [2] was 30.6 µM (active) and 3.35 µM (active); in assay [10], 0.363 µM (active).

For the compound `CS(C)(=O)=O`, the Potency result in assay [1], in assay [2], in assay [3], in assay [4], in [5] and in assay [6] was “inactive” in each case. Besides, the Potency result in assay [7], in assay [8], in [9], in [10], in [11] and in assay [12] was “inactive” throughout. Also, the Potency result in assay [14], in assay [15], in assay [16], in [17] and in assay [18] was “inactive” throughout.

On to `CCCCN(CCO)CCO`, for which the Potency result in assay [1], in [2], in [3], in assay [4], in assay [5] and in assay [6] was “inactive” each time. Further, the Potency entry in [7], in assay [20], in [9], in [11], in [12] and in [13] was “inactive” throughout. Besides, the Potency result in assay [15] and in [16] was “inactive” each time.

For `CC(=O)OCCCc1ccccc1`, the Potency result in assay [1], in assay [2], in assay [3], in [4], in assay [5] and in assay [6] was “inactive” in each case. The Potency result in [7], in assay [8], in [9], in assay [10], in assay [11] and in assay [13] was “inactive” throughout. Also, the Potency entry in assay [14], in assay [15], in assay [16], in assay [17] and in assay [18] was “inactive” in each case.
